Test results taken from the supplement of paper PMC6555819.

Experiments:
Assay in all cases: PBM binding z-score (relative to random genomic background probes); higher = stronger binding; sequences stand for … in GC…GCGATTGACAGCGTAGAATGAAGG
[1] = system: RARb homodimer (NR concentration 270 nM)
Outline: (§1)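 Each nuclear receptor dimer, without ligand, was incubated for 1 h on custom Agilent 4×180K protein-binding microarrays. Binding was detected with antibodies against each partner (one per run), and scanned fluorescence was regression-normalized. The binding z-scores are referenced to random human genomic background probes.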

[2] = system: RARg:RXRa (NR concentration 270 nM, RXRa partner concentration 90 nM)
Outline: as §1

[3] = system: RARg homodimer (NR concentration 270 nM)
Outline: as §1

[4] = system: RXRa DBDmut IVT, anti-RXR (DBD mutation: RXRa K156A/R161A, NR concentration 90 nM)
Outline: as §1

[5] = system: RXRa homodimer (NR concentration 180 nM)
Outline: as §1

[6] = system: THRa:RXRa (NR concentration 90 nM, RXRa partner concentration 90 nM)
Outline: as §1

[7] = system: THRa homodimer (NR concentration 90 nM)
Outline: as §1

[8] = system: VDR homodimer (NR concentration 270 nM)
Outline: as §1

Sequence | PBM binding z-score [1] | PBM binding z-score [2] | PBM binding z-score [3] | PBM binding z-score [4] | PBM binding z-score [5] | PBM binding z-score [6] | PBM binding z-score [7] | PBM binding z-score [8]
TCTGCTAGGTCAATTGGTCAGCTAACGAGCTGCC | 2.93 | 3.91 | 4.34 | 1.21 | 2.09 | 2.3 | -0.00918 | -0.473
TCGAGTAGGTTAGGGGCATTCACAATGGCGTCGA | 0.776 | 0.234 | 0.502 | 0.518 | 0.424 | 1.06 | 0.276 | 1.04
CTCGAAAGGGCGGTTGAGGTGAGTATACGGATAA | 0.872 | 0.317 | 0.636 | 0.039 | -0.0679 | 4.21 | 1.28 | 0.0137
TTACCAAGGTGAGCTGAAGTCGTTGATCCAACTC | -0.14 | 0.0635 | -0.108 | -0.671 | 0.0519 | 0.821 | -0.297 | -0.905
CGAACCAGGTCAGAACAGGACAGTGAAGGATGAT | 2.14 | 2.84 | 3.33 | 0.868 | 2.06 | 3.69 | 0.812 | 0.276
AGAACGAGGTTATTAAGATCAGGGAATTGCGGTC | 0.861 | 0.912 | 0.734 | 1.68 | 1.82 | 1.65 | 0.227 | 1.33
CTTCCAAGGTCAGCAGGTCAGTGAAAGCGACGTG | 5.26 | 6.14 | 6.94 | 2.24 | 5.48 | 3.83 | 2.79 | 1.68
CGTCAAAGTTCAAGGAAACGTAACAGAAAGCAGC | 3.35 | 4.85 | 5.68 | 4.06 | 3.84 | 1.49 | -0.29 | 2.61
ACAGACAGGTGATGAAGGTAATTCAGGCTATCAT | -0.0158 | 0.139 | 0.241 | -0.19 | 0.13 | 0.514 | 0.165 | -0.369
GCGACTGGGGCAAAGCAGGCTACCATAAGGTTGG | 0.228 | 0.143 | 0.207 | -0.628 | 0.0152 | 1.59 | -0.688 | -0.862
TCTAGCAGGCCAGAGGGTCACTCCAGAGGTACGG | 2.59 | 2.1 | 1.86 | -0.234 | 1.97 | 1.38 | -0.258 | 0.403
AGTCAAAGTTCAGGACGAGGGAACGTAAAGCACG | 2.88 | 4.2 | 4.74 | 3.07 | 2.87 | 2.44 | 0.19 | 1.74
TCTCGGAGGACACGAAATGTCAGAGCTCGACATC | 1.04 | 0.897 | 1.7 | 0.78 | 0.302 | 1.54 | 0.334 | -0.342
CCGAGTAGGCTATGGGGCATTCAGGCAACGGTGA | -0.154 | -0.57 | -0.466 | -0.62 | -0.38 | -0.343 | -0.619 | -0.709
ACTTACGGGTCAACGTGGTTATAGCACGCGTATA | 3.03 | 5.25 | 5.16 | 2.08 | 6.28 | 2.64 | 0.124 | 1.18
TCTTGTAGATTAATAGAGGTTAAGAAAGTGCGCT | 1.51 | 0.95 | 0.856 | 1.23 | 1.66 | 1.81 | -0.0934 | 0.699
CGAACTAGGTCATCCCGGACAGTGAATACATTGA | 2.84 | 3.68 | 4.66 | 2.33 | 2.6 | 2.86 | 1.4 | 1.91

Sequence | PBM binding z-score [1] | PBM binding z-score [2] | PBM binding z-score [3] | PBM binding z-score [4] | PBM binding z-score [5] | PBM binding z-score [6] | PBM binding z-score [7] | PBM binding z-score [8]
ATCGAAAGGTCGAAGGTGAGGATACCCACCCGAA | 2.56 | 4.41 | 3.84 | 0.413 | 5.16 | 3.1 | 1.1 | 0.293
GCTGCTAGGTCAGGTTGGGCAGCTAACGGGTACG | 2.36 | 2.43 | 3.88 | 0.101 | 0.717 | 1.91 | 0.583 | 0.178
TAGGCTAGGTCAGATCGGGCCAGTATACGCTATA | 2.06 | 2.87 | 3.61 | -0.36 | 1.45 | 4.13 | -0.412 | -0.515
GCATATAGGTAATACCAGGTGAAAGTCCGATTGT | 0.327 | 0.203 | 0.193 | 0.247 | 0.369 | 3.99 | 0.748 | -0.0397
CCTAGTTGGTCAGGAGGTCACACACCGGATATGA | 4.56 | 5.11 | 4.78 | 0.706 | 4.83 | 3.61 | 2.6 | 2.82
CCTAACAGGCCAGGGTCACTCAAGCATTTCGCTT | 2.8 | 3.17 | 2.48 | 0.743 | 3.37 | 3.01 | 1.15 | 1.44
ATCGAAAGGTCGACGAGGTTAGTATACACCGTTT | 3.1 | 4.27 | 4.18 | 1.45 | 4.55 | 3.37 | 0.478 | 2.31
TGTCAAAGTTCAATGGTAACGTAAGTATCCACAC | 3.32 | 4.79 | 5.39 | 3.67 | 3.74 | 1.39 | -0.627 | 3.52
TAGCCTAGGTCATGGGCCAGGATACCACGCGAAC | 2.85 | 4.26 | 4.49 | -0.534 | 3.86 | 3.22 | 1.33 | 0.424
CATACTAGGTCACGAAAGGTCAAAGTCGAATGAC | 5.99 | 7.94 | 8.68 | 2.83 | 8.69 | 5.16 | 2.91 | 4.71
CGTCCAAGGACAAGGTCAGTGAAAGAGACTCGAA | 3.32 | 3.17 | 3.98 | 1.46 | 2.22 | 3.63 | 2.39 | 0.725
TAGCCTTGGTCATTCAGGGGCCAGTATAGAAAGC | 1.09 | 2.02 | 0.792 | -0.76 | 0.416 | 0.75 | -0.852 | -0.456
GCATGTAGATCAAGGTTAAGAAAGACTAAGCTAA | -0.0945 | 0.235 | 0.318 | 0.0216 | 0.645 | 1.26 | -0.345 | -0.573
CCTACTGGGCCATTCAGAGGTCAGTGATCATATG | 3.78 | 4 | 2.75 | 0.291 | 2.29 | 2.18 | 0.651 | 1.13
ATCCCTAGGTAACCAAGTTCAGTGAATGCCGAAC | 1.97 | 0.484 | 0.374 | 0.841 | 0.841 | 1.79 | 1.02 | 2.77
TCTTGTAGATCAACAGGAGGTTAAGAAAGATCGA | 0.548 | 0.934 | 0.306 | 0.35 | 0.762 | 0.782 | -0.703 | -0.387
ATCTCTAGGTAAGACTCAGTTCAGTGCAGAACGC | 0.696 | 0.23 | 0.29 | 0.644 | 0.206 | 0.914 | 0.919 | 1.71
